# PubChem BioAssay (Tox21)
# Results filed as inconclusive are left out. Unmarked numbers belong to inactive results. Active and inactive are the calls of the source. Unless noted, the call rests on the fitted dose curve.
# Assay: qHTS assay to identify small molecule antagonists of the vitamin D receptor (VDR) signaling pathway - cell viability counter screen (AID 743225; active means well fitted cell-killing curve with a large enough effect in the repeat runs; further: nearly all actives have a fitted effect of over 50% in size; further: potency means the concentration at half of the fitted maximal effect)
# Details: VDR-bla HEK293T viability, CellTiter-Glo luminescence, 16 h; series mostly up to 61 µM; viability change, negative = cytotoxic: at the top concentration
# Procedure, shortened: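 Cytotoxicity toward the VDR-bla HEK 293T line was scored by ATP-based CellTiter-Glo luminescence, read in the wells already used for the beta-lactamase readout after 16 h compound treatment under 3 nM 1-alpha,25-dihydroxyvitamin D3 stimulation.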
# On the % scale 0 is the no-effect control and ±100 the full control effect.
SMILES,"viability change, negative = cytotoxic",Potency
CC(=O)Nc1ccc(/C=N/NC(N)=S)cc1,5.01%,–
CC(C)(C)c1ccc(OCC2CO2)cc1 (centres undefined),-7.57% [at 78.8 µM],–
CC(Cc1cccc(C(F)(F)F)c1)NCCOC(=O)c1ccccc1 (centres undefined),–,16.9 µM (active)
Nc1ccc(C(=O)Nc2ccccc2N)cc1,-4.36%,–
CN(C)CCCNCCCN,8.5%,–
CC(C)(C)c1ccc(S)cc1,-0.203%,–
CC(C)NCC(O)c1cc(O)cc(O)c1 (centres undefined),0.0106%,–
CCCCCCCCCC(=O)OCC,11.7%,–
CCCCCCc1ccc(N)cc1,-28%,–
N#Cc1c(F)cccc1F,5.84%,–
CC(C)(C)C1CCCCC1O (centres undefined),-16.8%,–
CCCCCc1ccc(N)cc1,-13.6%,–
O=C=NC1CCC(CC2CCC(N=C=O)CC2)CC1 (centres undefined),-19.1%,–
CCCCCCCCCCCCCCC1CO1 (centres undefined),0%,–

# Assay: qHTS assay to identify small molecule agonists of the NFkB signaling pathway - cell viability counter screen (AID 1159515); further: nearly all actives have a fitted effect of over 55% in size
# Details: NFkB-bla ME-180 viability, CellTiter-Glo luminescence, 5 h; series mostly up to 61 µM; activity, negative = cytotoxic: at the top concentration
# Procedure, shortened: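 Using the same wells as the NFkB reporter read, ME-180 NFkB-bla cells given compounds for 5 hr were assessed for viability via CellTiter-Glo, with luminescence taken after a 30 min room-temperature incubation.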
row,SMILES,"activity, negative = cytotoxic"
1,C#CCOC(=O)[C@@H](C)Oc1ccc(Oc2ncc(Cl)cc2F)cc1,-1.41%
2,O=C(O)C(c1ccc(Cl)cc1)c1ccc(Cl)cc1,19.9%
3,CCCCOC(=O)c1ccccc1C(=O)OCC(CC)CCCC (centres undefined),-5.52%
4,CC(=O)[C@@]1(O)CC[C@H]2[C@@H]3C[C@H](C)C4=CC(=O)CC[C@]4(C)[C@H]3CC[C@@]21C,0.0098%
5,CC(C)NCC(O)COc1ccc(CC(N)=O)cc1 (centres undefined),-2.56%
6,O=C(Nc1ccccc1)OCC(CN1CCCCC1)OC(=O)Nc1ccccc1 (centres undefined),-11.8%
7,CCCCCCCCCCCCC(=O)O,7.89% [at 78.8 µM]
8,CCOC(=O)C1=NN(c2ccccc2)C(=O)C1,-0.0871%
9,Cc1cc(O)ccc1N,9.27% [at 78.8 µM]
10,c1ccc(CNCc2ccccc2)cc1,-4.7%
11,c1ccc(-c2nc[nH]c2-c2ccccc2)cc1,-25.8%
12,CCCCOC(O)CC (centres undefined),7.1%
13,CC(=O)/C=C/C1C(C)=CCCC1(C)C (centres undefined),1.52%
14,CC[C@H](C)[C@@H](C(=O)O)n1sc2ccccc2c1=O,-11.2%
15,CCOc1nc2cccc(C(=O)O)c2n1Cc1ccc(-c2ccccc2-c2nn[nH]n2)cc1,13.3%
16,O=C1CCCCCO1,-2.43% [at 78.8 µM]
17,COc1ccc([C@@H]2Sc3ccccc3N(CCN(C)C)C(=O)[C@@H]2OC(C)=O)cc1,-25.9%
18,CCN(CC)CCc1nc(-c2ccccc2)no1,3.71%
19,O=C(O)/C=C/c1cnc[nH]1,5.09%
20,O=C(O)c1cn(C2CC2)c2cc(Cl)c(F)cc2c1=O,8.65%

row,SMILES,"activity, negative = cytotoxic"
1,C[C@@H](C1=C(CCN(C)C)Cc2ccccc21)c1ccccn1,0.832%
2,CCOc1ccc2[nH]cc(C(=O)NCc3ccccc3)c(=O)c2n1,5.36%
3,CC(C)=CCCC(C)CC=O (centres undefined),-1.67%
4,CNS(=O)(=O)Cc1ccc2[nH]cc(CCN(C)C)c2c1,-11.8%
5,OCCC1CCCCN1 (centres undefined),11% [at 78.8 µM]
6,O=S1(=O)N=C(O)c2ccccc21,-6.76%
7,CC(=O)Nc1ccc(/C=N/NC(N)=S)cc1,-0.623%
8,CC(C)(C)c1ccc(OCC2CO2)cc1 (centres undefined),-15.7% [at 78.8 µM]
9,CC(Cc1cccc(C(F)(F)F)c1)NCCOC(=O)c1ccccc1 (centres undefined),-9.29%
10,Nc1ccc(C(=O)Nc2ccccc2N)cc1,0.258%
11,CN(C)CCCNCCCN,9.22%
12,CC(C)(C)c1ccc(S)cc1,-7.5%
13,CC(C)NCC(O)c1cc(O)cc(O)c1 (centres undefined),15.1%
14,CCCCCCCCCC(=O)OCC,-6.58%
15,CCCCCCc1ccc(N)cc1,-7.51%
16,N#Cc1c(F)cccc1F,8.57%
17,CC(C)(C)C1CCCCC1O (centres undefined),-1.22%
18,CCCCCc1ccc(N)cc1,-13.2%
19,O=C=NC1CCC(CC2CCC(N=C=O)CC2)CC1 (centres undefined),-0.525%
20,CCCCCCCCCCCCCCC1CO1 (centres undefined),-3.77%

# Assay: qHTS assay to identify small molecule agonists of the endoplasmic reticulum stress response signaling pathway - cell viability counter screen (AID 1159517);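 further: HeLa cells carrying an ER stress response element beta-lactamase reporter; nearly all actives have a fitted effect of over 50% in size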
# Details: ESRE-bla HeLa viability, CellTiter-Glo luminescence, 5 h; series mostly up to 61 µM; activity change, negative = cytotoxicity: at the top concentration
# Procedure, shortened: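 ESRE-bla HeLa cells, 1,500 per well, seeded overnight then treated with compounds for 5 hr at 37 C. After the beta-lactamase read, viability in the same wells is measured by CellTiter-Glo luminescence after 30 min at room temperature.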
row,SMILES,"activity change, negative = cytotoxicity"
1,C#CCOC(=O)[C@@H](C)Oc1ccc(Oc2ncc(Cl)cc2F)cc1,-6.53%
2,O=C(O)C(c1ccc(Cl)cc1)c1ccc(Cl)cc1,5.02%
3,CCCCOC(=O)c1ccccc1C(=O)OCC(CC)CCCC (centres undefined),-16.1%
4,CC(=O)[C@@]1(O)CC[C@H]2[C@@H]3C[C@H](C)C4=CC(=O)CC[C@]4(C)[C@H]3CC[C@@]21C,-36.3%
5,CC(C)NCC(O)COc1ccc(CC(N)=O)cc1 (centres undefined),0.805%
6,O=C(Nc1ccccc1)OCC(CN1CCCCC1)OC(=O)Nc1ccccc1 (centres undefined),-3.94%
7,CCCCCCCCCCCCC(=O)O,-7.47% [at 78.8 µM]
8,CCOC(=O)C1=NN(c2ccccc2)C(=O)C1,-0.849%
9,Cc1cc(O)ccc1N,2.96% [at 78.8 µM]
10,c1ccc(CNCc2ccccc2)cc1,16.1%
11,c1ccc(-c2nc[nH]c2-c2ccccc2)cc1,-5.72%
12,CCCCOC(O)CC (centres undefined),-7.11%
13,CC(=O)/C=C/C1C(C)=CCCC1(C)C (centres undefined),-17.3%
14,CC[C@H](C)[C@@H](C(=O)O)n1sc2ccccc2c1=O,-5.5%
15,CCOc1nc2cccc(C(=O)O)c2n1Cc1ccc(-c2ccccc2-c2nn[nH]n2)cc1,0.258%
16,O=C1CCCCCO1,12.6% [at 78.8 µM]
17,COc1ccc([C@@H]2Sc3ccccc3N(CCN(C)C)C(=O)[C@@H]2OC(C)=O)cc1,10.6%
18,CCN(CC)CCc1nc(-c2ccccc2)no1,-0.413%
19,O=C(O)/C=C/c1cnc[nH]1,-23.9%
20,O=C(O)c1cn(C2CC2)c2cc(Cl)c(F)cc2c1=O,14.1%

row,SMILES,"activity change, negative = cytotoxicity"
1,C[C@@H](C1=C(CCN(C)C)Cc2ccccc21)c1ccccn1,10.3%
2,CCOc1ccc2[nH]cc(C(=O)NCc3ccccc3)c(=O)c2n1,-9.94%
3,CC(C)=CCCC(C)CC=O (centres undefined),-17.5%
4,CNS(=O)(=O)Cc1ccc2[nH]cc(CCN(C)C)c2c1,-8.9%
5,OCCC1CCCCN1 (centres undefined),7.01% [at 78.8 µM]
6,O=S1(=O)N=C(O)c2ccccc21,6.29%
7,CC(=O)Nc1ccc(/C=N/NC(N)=S)cc1,-5.29%
8,CC(C)(C)c1ccc(OCC2CO2)cc1 (centres undefined),5.99% [at 78.8 µM]
9,CC(Cc1cccc(C(F)(F)F)c1)NCCOC(=O)c1ccccc1 (centres undefined),-9.13%
10,Nc1ccc(C(=O)Nc2ccccc2N)cc1,-2.27%
11,CN(C)CCCNCCCN,0.425%
12,CC(C)(C)c1ccc(S)cc1,17.7%
13,CC(C)NCC(O)c1cc(O)cc(O)c1 (centres undefined),2.74%
14,CCCCCCCCCC(=O)OCC,15.6%
15,CCCCCCc1ccc(N)cc1,-6.62%
16,N#Cc1c(F)cccc1F,26.1%
17,CC(C)(C)C1CCCCC1O (centres undefined),-5.52%
18,CCCCCc1ccc(N)cc1,-9.19%
19,O=C=NC1CCC(CC2CCC(N=C=O)CC2)CC1 (centres undefined),9.72%
20,CCCCCCCCCCCCCCC1CO1 (centres undefined),12.7%
